# Test results from PubChem BioAssay AID2284334 (EPA ToxCast).
# Inconclusive results are not listed. Calls of active or inactive are those of the source. How the source made its calls: active means hit-call score of the fitted dose curve at least 0.9, where 1 is the maximum; inconclusive means response in the unintended direction; inactive means score below 0.9.
# Biological target: human Peroxisome Proliferator-activated Receptor alpha (PPARa), PPARA (gene 5465) (UniProt Q07869)
# Assay: ATG_hPPARa_EcoTox2: Attagene TRANS-FACTORIAL EcoTox-2 HepG2 Assay for human Peroxisome Proliferator-activated Receptor alpha (PPARa)
# Experimental: ATG_EcoTox2 is a cell-based, multiplexed assay created by modifying the existing Attagene TRANS-FACTORIAL system to include a panel of nuclear receptors from some or all the following species: human (Homo sapiens), african clawed frog (Xenopus laevis), rainbow trout (Oncorhynchus mykiss), japanese medaka (Oryzias latipes), and zebrafish (Danio rerio). The ECOTOX2-FACTORIAL format uses HepG2, a human liver cell line, with measurements taken at 24 hours after chemical dosing in a 24-well plate. ATG_hPPARa_EcoTox2 is one of 29 assay components calculated in the ATG_EcoTox2 assay. It is designed to make measurements of mRNA induction, a form of inducible reporter, as detected with fluorescence intensity signals by Reverse transcription polymerase chain reaction (RT-PCR) and Capillary electrophoresis technology.The assay endpoint ATG_hPPARa_EcoTox2 was analyzed in the positive analysis fitting direction relative to DMSO as the negative control and baseline of activity. Using a type of inducible reporter, measures of mRNA for gain-of-signal activity can be used to understand the reporter gene at the transcription factor-level as they relate to the gene PPARa. Furthermore, this assay endpoint can be referred to as a primary readout, because this assay has produced multiple assay endpoints where this one serves a reporter gene function. To generalize the intended target to other relatable targets, this assay endpoint is annotated to the nuclear receptor intended target family, where the subfamily is non-steroidal.
# Human liver HepG2 cells are transiently transfected with multiple reporter transcription units (MRTUs) in 6-well plates using FuGene 6 reagent (Roche; 3 ml FuGene/1 mg DNA). The MRTU constructs are regulated by a cis-regulating element (promoter). Each RTU expresses a GAL4-UAS that regulates the transcription of a nearby target reporter gene sequence. A major difference between the CIS and TRANS system is that in CIS activities of endogenous TFs are measured, whereas the TRANS assay evaluates changes in activities of exogenous, chimeric NR-Gal4 proteins. […] At the end of 24 hour incubation, total RNA was isolated using TriZol reagent (Invitrogen). The isolated RNA is then reverse-transcribed using oligo(dT) primer and Mo-MLV reverse transcriptase (Invitrogen) with DNAse I (Ambion) treatment for 30 min. The one-tenth of the produced cDNA was amplified by PCR using Taq DNA polymerase (Invitrogen) and two reporter sequence-specific primers. The PCR products were fluorescently labeled by primer extension with 6-arboxyfluorescein (6-FAM) 5'-labeled reporter sequence-specific primer (2 min at 95 C, 20 s at 68 C and 10 min at 72 C) and these products were digested with 5U of HpaI (New England Biolabs) for 2h at 37 C. The fragments were purified using Qiaquick PCR columns (Qiagen), analyzed on an ABI 3130xL genetic analyzer (Applied Biosystems) with peak positions identified by using a set of X-rhodamine (ROX)-labeled MapMarker1000 molecular weight standards (BioVentures). The raw capillary electrophoresis data was processed using Attagraph software (Attagene).
# Chain of human Peroxisome Proliferator-activated Receptor alpha (PPARa), PPARA (gene 5465) (Q07869 whole entry, looked up): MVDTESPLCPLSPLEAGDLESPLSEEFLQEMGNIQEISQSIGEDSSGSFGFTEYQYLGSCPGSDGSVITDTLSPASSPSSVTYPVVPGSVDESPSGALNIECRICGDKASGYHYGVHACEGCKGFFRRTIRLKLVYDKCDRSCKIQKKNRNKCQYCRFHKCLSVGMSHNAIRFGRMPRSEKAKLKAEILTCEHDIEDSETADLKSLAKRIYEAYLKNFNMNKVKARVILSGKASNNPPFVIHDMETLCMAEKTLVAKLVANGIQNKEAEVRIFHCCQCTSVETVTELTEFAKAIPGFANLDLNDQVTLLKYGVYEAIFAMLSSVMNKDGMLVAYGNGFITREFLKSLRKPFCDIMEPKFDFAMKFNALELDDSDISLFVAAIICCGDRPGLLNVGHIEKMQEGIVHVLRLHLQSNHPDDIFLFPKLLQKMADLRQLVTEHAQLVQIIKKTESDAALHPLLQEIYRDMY
Structure (SMILES),AC50,outcome
CC(C)(Oc1ccc(Cl)cc1)C(=O)O,17.1 µM (active),
C[C@]12C=CC(=O)C=C1CC[C@@H]1[C@@H]2C(=O)C[C@@]2(C)[C@H]1CC[C@]2(O)C(=O)CO,,inactive
CC(C)(Oc1ccc(C2CC2(Cl)Cl)cc1)C(=O)O (stereo not given),0.984 µM (active),
C[C@@H]1C[C@H]2[C@@H]3CCC4=CC(=O)C=C[C@]4(C)[C@@]3(F)[C@@H](O)C[C@]2(C)[C@@]1(O)C(=O)COP(=O)(O)O,,inactive
CC(c1cc2ccccc2s1)N(O)C(N)=O (stereo not given),,inactive
